Screening data (PubChem BioAssay)
Compounds with a hit are over-represented: about 3.2% of the library has one in this group of screens.
NRP1-CendR mod: NRP-1/CendR interaction modulation; AID 602438; O14786; 360,000 tested, 0.85% active; FAM-RPARPAR peptide binding to NRP-1, fluorescence polarization; inhibition, % at 25 µM;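 active = inhibition or corrected inhibition above about 18%, plus a signal ratio from 0.5 to 1.5, limit read from the data, passing the limit was not always enough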
Target sequence (O14786 whole entry, looked up): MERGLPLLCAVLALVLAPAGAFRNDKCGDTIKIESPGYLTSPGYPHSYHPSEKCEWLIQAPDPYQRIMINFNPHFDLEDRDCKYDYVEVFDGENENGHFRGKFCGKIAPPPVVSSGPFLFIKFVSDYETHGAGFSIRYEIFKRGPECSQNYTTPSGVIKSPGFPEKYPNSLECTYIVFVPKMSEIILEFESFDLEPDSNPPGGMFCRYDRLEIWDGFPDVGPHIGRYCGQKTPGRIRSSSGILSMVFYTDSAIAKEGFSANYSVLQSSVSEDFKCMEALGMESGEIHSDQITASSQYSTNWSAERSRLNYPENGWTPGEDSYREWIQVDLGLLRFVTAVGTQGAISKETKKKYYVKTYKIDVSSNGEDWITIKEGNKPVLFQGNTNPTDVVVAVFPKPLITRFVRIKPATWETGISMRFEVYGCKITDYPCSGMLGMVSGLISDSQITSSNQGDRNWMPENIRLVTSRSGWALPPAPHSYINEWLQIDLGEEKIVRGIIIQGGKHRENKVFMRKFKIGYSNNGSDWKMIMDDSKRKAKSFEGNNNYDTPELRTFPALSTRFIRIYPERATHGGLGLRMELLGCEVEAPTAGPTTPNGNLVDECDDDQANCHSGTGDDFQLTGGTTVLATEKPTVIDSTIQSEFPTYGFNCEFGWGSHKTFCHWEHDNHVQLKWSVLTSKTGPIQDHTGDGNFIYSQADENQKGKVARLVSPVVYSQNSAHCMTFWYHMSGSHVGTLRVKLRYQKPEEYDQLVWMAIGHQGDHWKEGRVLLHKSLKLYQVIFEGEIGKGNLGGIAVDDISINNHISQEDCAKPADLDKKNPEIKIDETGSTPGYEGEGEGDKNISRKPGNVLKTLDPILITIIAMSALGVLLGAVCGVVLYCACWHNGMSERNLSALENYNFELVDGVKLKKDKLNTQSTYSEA
MEKK3 PB1 HTS: raises or lowers MEK5 binding to the human MEKK3 PB1 domain; binding response (% of control), % at 10 µM; 290,000 tested, 1.4% active; Q99759; bead-based flow cytometry, Alexa488-MEK5 binding to MEKK3; actives lie on both sides; 0 = blocked by unlabeled MEK5, 100 = vehicle;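 active = binding response more than 3 SD above or below the average of its plate-row segment, actives on both sides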;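 also: Alexa488 bead fluorescence after subtracting the streptavidin-only scavenger bead signal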
SKN-1 block: blocks SKN-1 activity in C. elegans; 360,000 tested, 0.49% active; inhibition, % at 21.8 µM; C. elegans VP596 Pgst-4::GFP/RFP ratio, acrylamide-induced, 24 h; AID 624304;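 active = interference check ratio from 0.5 to 1.5 plus GFP to RFP signal ratio inhibition reaching or exceeding a fixed threshold, cut at about 30% in these data, passing the limit was not always enough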
MEKK2mut PB1 HTS: signal of MEK5 binding to mutant human MEKK2 PB1 domain; bead flow cytometry, Alexa488-MEK5 binding to MEKK2 mutant; percent response, % at 10 µM; 290,000 tested, 0.35% active; in the data active = percent response above about 24%, passing the limit was not always enough
MEKK2 WT-MEK5: raises or lowers MEK5 binding to wildtype human MEKK2 PB1 domain | bead flow cytometry, Alexa488-MEK5 binding to MEKK2 WT; actives lie on both sides | binding response (% of control), % at 10 µM | 290,000 tested, 1.1% active | AID 1531; in the data active = binding response below about 67% or above about 130%
MEKK2wt confirm: raises or lowers MEK5 binding to wildtype human MEKK2, retest; AID 1892; shares compounds with MEKK3 PB1 HTS; 5,900 tested, 2.4% active; bead flow cytometry, Alexa488-MEK5 binding to MEKK2 WT; actives lie on both sides; binding response (% of control), % at 10 µM; in the data active = binding response below about 16% or above about 210%; inactive = in between
MEKK2mut-MEK5: signal of MEK5 binding to mutant human MEKK2, retest | percent response, % at 10 µM | shares compounds with MEKK3 PB1 HTS | bead flow cytometry, Alexa488-MEK5 binding to MEKK2 mutant | 5,900 tested, 2% active | AID 1893; in the data active = percent response mostly above about 71%, no sharp cut-off; inactive = mostly below about 38%;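 also: higher means compound restores mutant binding toward wildtype level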
MEKK3 confirm: MEKK3-MEK5 PB1 inhibition, single concentration confirmation; shares compounds with MEKK3 PB1 HTS; bead flow cytometry, Alexa488-MEK5 binding to MEKK3; hits give low values; binding response (% of control), % at 10 µM; 5,900 tested, 1.8% active; AID 1894;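 active = binding response below 72% of control, or above a set upper limit, though filed actives all read lower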;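 also: 100% = DMSO only wells and 0% = binding blocked by excess unlabeled MEK5; lower values mean stronger disruption of MEK5 binding to MEKK3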
* marks the source's active call; other numbers are inactive results; . = not tested or not shown; [ ] = remark or other dose.

SMILES	NRP1-CendR mod	MEKK3 PB1 HTS	SKN-1 block	MEKK2mut PB1 HTS	MEKK2 WT-MEK5	MEKK2wt confirm	MEKK2mut-MEK5	MEKK3 confirm
Cc1cn([C@H]2C[C@H](O)[C@@H](CNCc3ccc(-c4cc(Cl)ccc4C(F)(F)F)o3)O2)c(=O)[nH]c1=O	-18.1	.	11.6	.	.	.	.	.
CCCCCC(=O)N1CC2(CC(c3cccc(NC(=O)CC(c4ccccc4)c4ccccc4)c3)=NO2)C[C@@H]1C(N)=O (stereo partly drawn)	-9.6	81.0*[inhibitor]	-5.0	3.0	96.0	98.0	-11.0	98.0
O=c1c2ccccc2nnn1Cc1ccc(F)cc1	-5.9	97.0	15.7	-11.0	92.0	.	.	.
COc1ccccc1-c1ccc2c(c1)C(C)(Cc1cccc(C#N)c1)C(=O)N2 (stereo not drawn)	3.6	.	7.0	.	.	.	.	.
CN(C)[C@@H](CO)c1nnc([C@H](Cc2ccc(O)cc2)NC(=O)C2CCNCC2)o1	6.8	102.0	6.9	2.0	103.0	.	.	.
CC(C)(C)N1C(=O)c2ccccc2NC(=O)C1C(=O)NCCc1ccccc1 (stereo not drawn)	10.1	.	6.5	.	.	.	.	.
CCN1CCN(c2c(Cl)cccc2NC(=O)c2ccc3c(c2)OCCO3)CC1	-6.9	48.0*[inhibitor]	20.6	-24.0	68.0	110.0	3.0	104.0
CCN(C(=O)COC(=O)c1cc(-c2ccc3cc(OC)ccc3c2)nc2ccccc12)C1CCS(=O)(=O)C1 (stereo not drawn)	.	98.0	.	-2.0	95.0	.	.	.
CCNC(=O)CN(c1ccc(Oc2ccccc2)cc1)S(=O)(=O)c1ccccc1	16.2	103.0	8.7	4.0	104.0	.	.	.
CCN(CC)C(=O)c1nc(-c2cccc3ccccc23)no1	-5.5	.	19.1	.	.	.	.	.
CCCCN1C(=O)C(=O)c2cc(Cl)ccc21	5.7	.	6.7	.	.	.	.	.
COCc1[nH][nH]c(=O)c1/C=N/N1CCOCC1	4.3	40.0*[inhibitor]	6.3	-17.0	56.0	104.0	5.0	107.0
COc1cc(OC)cc(C(=O)NCc2ccc3c(c2)cc(C)n3C)c1	23.2	47.0*[inhibitor]	55.2	-21.0	.	70.0	-12.0	85.0
CCOc1ccc(CC(=O)N2CCN=C2SCc2ccc([N+](=O)[O-])cc2)cc1	-2.3	106.0	-0.9	0.0	102.0	.	.	.
CCOC(=O)[C@@H]1[C@H]2COc3ccccc3[C@H]2N2C(=O)N(c3ccc(C(F)(F)F)cc3)C(=O)[C@]12C	18.1	100.0	-19.8	-4.0	93.0	.	.	.
O=C(C[n+]1cc(-c2ccc(Cl)c(Cl)c2)n2c1CCC2)N1c2ccccc2Sc2ccccc21	0.0	97.0	-7.7	55.0*	221.0*	146.0	18.0	86.0
CCOc1ccccc1-n1c(COc2ccccc2)nnc1SCC(N)=O	-1.9	91.0	10.6	0.0	95.0	.	.	.
O=C(NCc1ccccc1)c1ccc(CN2CCC(Cc3ccccc3)CC2)cc1	-0.5	93.0	17.7	6.0	108.0	.	.	.
COc1ccc(NC(=O)c2ccccc2Oc2ccccc2)c(OC)c1	6.2	104.0	20.0	2.0	104.0	.	.	.
OCCNCc1ccc(-c2ccccc2)cc1	0.5	100.0	16.5	3.0	102.0	.	.	.
O=C([C@@H]1CC=C[C@@H]2CCN(C3CC3)C(=O)[C@@H]21)N1CCN(c2ccccc2)CC1	-3.8	80.0*[inhibitor]	2.8	-3.0	91.0	103.0	16.0	103.0
COc1ccc(/C=C2\Sc3ccc(C(=O)N4CCc5ccccc5C4)cc3N(C)C2=O)cc1	.	130.0*	.	0.0	102.0	94.0	-7.0	93.0
Nc1[nH]n(-c2ccccc2)c(=O)c1N=Nc1ccc2c(c1)OCCO2	-6.5	75.0*[inhibitor]	-7.2	-9.0	80.0	98.0	-2.0	103.0
COc1ccc(-c2nnc(OCc3ccccc3)c3ccccc23)cc1	7.6	129.0*	-14.6	0.0	104.0	110.0	9.0	110.0
Cc1nn(CC(C)C(=O)N2CCN(S(=O)(=O)c3ccc(Cl)cc3)CC2)c(C)c1C (stereo not drawn)	0.9	101.0	18.9	2.0	98.0	.	.	.
SMILES	NRP1-CendR mod	MEKK3 PB1 HTS	SKN-1 block	MEKK2mut PB1 HTS	MEKK2 WT-MEK5	MEKK2wt confirm	MEKK2mut-MEK5	MEKK3 confirm
CC(C)Cc1ccccc1S(N)(=O)=O	12.5	101.0	9.7	-2.0	106.0	.	.	.
O=C(O)C(Cc1ccccc1)N1C(=O)/C(=C/C=C/c2ccco2)SC1=S (stereo not drawn)	-178.6	37.0*[inhibitor]	30.9	-16.0	40.0*[inhibitor]	89.0	-5.0	97.0
CC1=NNC(=O)C1C(c1ccccc1)C1C(=O)NN=C1C (stereo not drawn)	.	129.0*	.	1.0	113.0	97.0	-6.0	101.0
CN(C)CCCN1c2ccccc2Sc2ccc(Cl)cc21	-1.6	102.0	0.7	13.0	153.0*	149.0	27.0	107.0
COCCNC(=O)C1(C)CCCN(C(=O)c2ccc3c(c2)CCO3)C1 (stereo not drawn)	-12.5	.	-13.6	.	.	.	.	.
CC1(OC(=O)C2CCCC2)C(=O)C=C2C=C(c3ccsc3)N(C3CCCCC3)C=C2C1=O (stereo not drawn)	-4.2	80.0*[inhibitor]	12.2	-7.0	92.0	90.0	-7.0	94.0
CCC(=O)N1CCCC(C)(C(=O)NS(=O)(=O)c2cccs2)C1 (stereo not drawn)	-2.2	.	12.7	.	.	.	.	.
COc1ccc2nc(SC(C)C(=O)NCC(=O)Nc3ccc(F)c(F)c3F)[nH]c2c1 (stereo not drawn)	-0.6	.	13.1	.	.	.	.	.
CC1(Oc2ccc3ccccc3c2)CCN(Cc2ccc(OC(F)(F)F)cc2)C1 (stereo not drawn)	3.9	.	-5.1	.	.	.	.	.
COc1ccccc1CNC(=O)CSc1nnc2c(Cl)cc(C(F)(F)F)cn12	-0.5	137.0*	0.8	1.0	109.0	109.0	5.0	109.0
Cc1nnc(SCC(=O)NC2CCCC(C)C2C)n1N (stereo not drawn)	-0.4	.	16.2	.	.	.	.	.
Cn1ccnc1Sc1ccc(C=O)cc1[N+](=O)[O-]	-12.1	74.0*[inhibitor]	-10.7	-2.0	91.0	94.0	-7.0	96.0
CS(=O)(=O)N1N=C(c2ccccc2)CC1c1ccc2nccnc2c1 (stereo not drawn)	-24.2	98.0	5.8	-1.0	103.0	.	.	.
Cc1cc([N+](=O)[O-])cc2c1NC(=O)C2(O)N1CCCCCC1 (stereo not drawn)	3.8	163.0*	-6.1	2.0	118.0	111.0	4.0	106.0
Cc1ccc(NC(=O)Cn2nc(-c3ccccc3)nc2-c2ccccc2)c(C)c1	-9.2	150.0*	4.0	1.0	108.0	105.0	7.0	104.0
CCCCCCN1CCN(C2CN(Cc3ccc([N+](=O)[O-])cc3)S(=O)(=O)C2)CC1 (stereo not drawn)	2.8	.	-5.4	.	.	.	.	.
COC(=O)CSc1nnc(COc2cccc3ccccc23)o1	-2.2	116.0	5.3	28.0*	117.0	105.0	4.0	108.0
COc1ccccc1CCn1cc(C#N)c(=O)[nH]c1=O	12.5	81.0	-5.4	-20.0	80.0	.	.	.
